BAZ2B inh: blocks human BAZ2B; AlphaScreen BAZ2B-H3K14Ac peptide displacement; Potency, µM (highest dose often 114 µM), hits mostly inhibitors; 360,000 compounds, 4.4% hits; AID 504333; further: nearly all actives have a fitted effect of over 60% in size
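In this displacement format the biotinylated H3(5-23) peptide acetylated at Lys14 serves as ligand at 50 nM, with BAZ2B at 50 nM in PBS pH 7.4 containing 0.01% Tween-20. Donor and acceptor beads are 10 ug/mL final.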
KAT2A inh: blocks human GCN5L2 histone acetyltransferase | 390,000 compounds, 0.21% hits | Q92830 | AID 504327 | Potency, µM (titrated, usually from 58.9 µM), hits mostly inhibitors | GCN5L2 HAT assay, ThioGlo1 CoA-SH fluorescence
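ThioGlo1-coupled HAT assay: 20nM GCN5L2, 70uM acetyl-CoA, 75uM H3(1-25) peptide, pH 7.5. Fluorescence read at 340/540nm at start and after 20 min at room temperature.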
PLK1 PBD block: blocks phosphopeptide binding to human PLK1 polo-box domain | Potency, µM, hits mostly inhibitors | P53350 | 360,000 compounds, 2.8% hits | Plk1 PBD binding of FITC phosphopeptide, fluorescence polarization; further: series mostly up to about 57 µM; nearly all actives have a fitted effect of over 65% in size
HP1b binding inh: inhibitors of HP1-beta chromodomain binding to methylated histone tails. AlphaScreen HP1-beta / biotin-H3K9me3 peptide binding. Potency, µM (highest dose often 114 µM), hits mostly inhibitors. 390,000 compounds, 0.56% hits. AID 540317; further: nearly all actives have a fitted effect of over 70% in size
Target sequence (P83916 whole entry, looked up): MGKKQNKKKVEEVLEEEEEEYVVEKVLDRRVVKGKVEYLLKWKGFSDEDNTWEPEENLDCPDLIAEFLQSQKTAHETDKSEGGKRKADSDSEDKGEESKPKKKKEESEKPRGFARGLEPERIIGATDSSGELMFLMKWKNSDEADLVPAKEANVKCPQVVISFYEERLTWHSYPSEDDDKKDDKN
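AlphaScreen: HP1-beta (50 nM) preformed 30 min with biotin-H3(1-18)K9me3 peptide (50 nM) in PBS pH 7.4, 0.01% Tween-20. Compound added for 30 min at RT, then streptavidin donor/nickel chelate acceptor beads (10 ug/mL) for 30 min.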
JMJD2A Tudor: JMJD2A Tudor domain (human) inhibition; 390,000 compounds, 4.4% hits; AlphaScreen JMJD2A-Tudor / H3K4me3 peptide binding; Potency, µM (series often up to 114 µM), most hits filed as inhibitors; O75164; further: nearly all actives have a fitted effect of over 50% in size
PI5P4Ka inh: inhibitors of human PI5P4K alpha | max response, % | 330,000 compounds, 1.2% hits | PI5P4Kalpha enzyme, ADP-Glo luminescence, 60 min; active compounds read low | P48426 | AID 652105; active means max response of -50% or lower; inconclusive means between -30% and -50%; inactive means -30% or higher; further: value at the top dose of about 77 µM
Target sequence (P48426 whole entry, looked up): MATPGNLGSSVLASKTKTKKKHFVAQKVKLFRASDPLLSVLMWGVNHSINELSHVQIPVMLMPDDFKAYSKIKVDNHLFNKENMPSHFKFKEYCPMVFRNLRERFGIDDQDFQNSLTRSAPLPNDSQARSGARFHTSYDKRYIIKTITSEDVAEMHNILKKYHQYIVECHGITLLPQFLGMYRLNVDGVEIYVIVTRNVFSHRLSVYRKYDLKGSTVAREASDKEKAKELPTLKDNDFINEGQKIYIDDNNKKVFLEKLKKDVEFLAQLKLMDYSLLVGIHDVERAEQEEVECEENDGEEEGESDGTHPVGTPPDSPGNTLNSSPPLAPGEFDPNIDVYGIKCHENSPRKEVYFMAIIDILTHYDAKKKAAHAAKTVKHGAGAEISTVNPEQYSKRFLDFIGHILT
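Human PI5P4Kalpha with substrate in 0.038 M HEPES pH 7.4, 0.28 mM EGTA, 0.1% CHAPS, 5% DMSO; reaction started with 5 microM ATP (final), 60 min at room temperature. ADP formed read by ADP-Glo luminescence.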
Each line names hits and unclear results; the compound was inactive in the other large screens; ! = not active in a repeat. This is a sample that favours compounds with a hit; in the whole collection about 7% have one here. Unless noted, the call rests on the fitted dose curve; in most records, active means well fitted curve in the direction sought with a large enough effect; inconclusive means small, poorly fitted or top-dose-only effect, or another doubt; inactive means no such curve, though single readings can be large; an effect the other way counts as inactive or inconclusive.

COc1ccc(C=C2C(=O)N(C)C(=O)N(C)C2=O)cc1CSc1ccccn1	PLK1 PBD block 6µM, JMJD2A Tudor inconclusive, PI5P4Ka inh inconclusive
O=C1CCCC2C3CC(CN12)C1CCCCN1C3 (stereo unspecified)	none (no result: BAZ2B inh, PLK1 PBD block, HP1b binding inh, JMJD2A Tudor, PI5P4Ka inh)
COc1ccccc1NC(=O)Cn1c(=O)n(-c2cccc(Cl)c2)c(=O)c2sc3ccccc3c21	none (no result: PLK1 PBD block, PI5P4Ka inh)
CC(C)[C@@]1(NC(=O)[C@@H]2C[C@@H]3c4cccc5[nH]cc(c45)C[C@H]3N(C)C2)O[C@@]2(O)[C@@H]3CCCN3C(=O)[C@H](Cc3ccccc3)N2C1=O	BAZ2B inh 40µM, KAT2A inh inconclusive
CCOc1cc2c(cc1OCC)-n1cccc1C(c1cccc(OCC)c1O)NC2 (stereo unspecified)	BAZ2B inh inconclusive, HP1b binding inh inconclusive, JMJD2A Tudor 45µM
C[C@@H]1C(=O)O[C@H]2CC34[C@H]5C[C@@H](C(C)(C)C)[C@]36[C@@H](OC(=O)[C@@H]6O)O[C@@]4(C(=O)O5)[C@]21O (stereo partly specified)	none
CC(=O)Oc1ccc2c3c1OC1[C@@H](OC(C)=O)C=C[C@H]4[C@H](C2)N(C)CC[C@]314 (stereo partly specified)	none (no result: BAZ2B inh, PLK1 PBD block, HP1b binding inh, JMJD2A Tudor, PI5P4Ka inh)
O=C(O)c1ccc(-n2c(O)c(/C=C3\C=Nc4ccccc43)c(=O)[nH]c2=O)cc1	PLK1 PBD block 9.5µM, PI5P4Ka inh inconclusive
O=C1[C@H]2[C@@H](C3CC3)N3C(=O)CN(CC4CC4)C(=O)[C@@]3(Cc3ccccc3)[C@H]2C(=O)N1c1ccccc1	none (no result: BAZ2B inh)
O=c1[nH]c(O)c(C=NCCc2ccccc2)c(=O)[nH]1	none
C[S+](CC[C@H](N)C(=O)O)C[C@H]1O[C@@H](n2cnc3c(N)ncnc32)[C@H](O)[C@@H]1O (stereo partly specified)	JMJD2A Tudor 13µM
CN1C(=O)C(=Cc2ccccc2OCCOc2ccc([N+](=O)[O-])cc2)C(=O)N(C)C1=O	BAZ2B inh 50.1µM, KAT2A inh inconclusive, PLK1 PBD block 2.99µM, JMJD2A Tudor inconclusive, PI5P4Ka inh inconclusive
COc1ccc(CNCCc2ccccc2F)c(OC)c1C	BAZ2B inh inconclusive, HP1b binding inh inconclusive, JMJD2A Tudor 18µM
CCOC(=O)C(O)(c1ccc(N(CC)S(=O)(=O)c2ccccc2)cc1)C(F)(F)F (stereo unspecified)	none
Oc1c(Cl)c(Cl)c(Cl)c(Cl)c1Cl	KAT2A inh inconclusive, PLK1 PBD block 27µM, JMJD2A Tudor 56µM, PI5P4Ka inh inconclusive (no result: BAZ2B inh)
O=C(NCCc1ccc(Cl)cc1)c1ccc(CNc2c(N3CCOCC3)c(=O)c2=O)cc1	none
COC[C@]12CN(C=O)C3C4C(OC)C1[C@@]3(C1CC3(O)C(OC)C(O)C4(OC(C)=O)C1C3OC(=O)c1ccccc1)[C@@H](OC)CC2O (stereo partly specified)	none (no result: BAZ2B inh, PLK1 PBD block, HP1b binding inh, JMJD2A Tudor, PI5P4Ka inh)
Cn1cc(C(=O)NC2CC2)c2ccccc21	none
CCCc1cc(N2CCN(c3ccc(OC)cc3)CC2)n2cnnc2n1	BAZ2B inh inconclusive (no result: PLK1 PBD block, PI5P4Ka inh)
CN1C2CC(=O)CC1C(O)C2 (stereo unspecified)	none (no result: BAZ2B inh, PLK1 PBD block, HP1b binding inh, JMJD2A Tudor, PI5P4Ka inh)
CCN(CC)P(c1n(C)cc[n+]1C)N(CC)CC	HP1b binding inh inconclusive, JMJD2A Tudor 22µM
CCCC(Cn1cncn1)c1ccc(Cl)cc1Cl (stereo unspecified)	none (no result: BAZ2B inh, PLK1 PBD block, HP1b binding inh, JMJD2A Tudor, PI5P4Ka inh)
NC(=O)CI	KAT2A inh 10µM (no result: BAZ2B inh, PLK1 PBD block, HP1b binding inh, JMJD2A Tudor, PI5P4Ka inh)
COc1ccc(Cn2c(O)c(/C=N/NC(=O)c3ccccc3O)c(=O)[nH]c2=O)cc1	BAZ2B inh 50.1µM, JMJD2A Tudor 70.8µM
CN1C(=O)COc2c(C(=O)N[C@@H]3CN4CCC3CC4)cc(Cl)cc21	none (no result: BAZ2B inh, PLK1 PBD block, HP1b binding inh, JMJD2A Tudor, PI5P4Ka inh)
OC(c1ccc(Cl)cc1)(c1cncnc1)c1ccccc1Cl (stereo unspecified)	none (no result: BAZ2B inh, PLK1 PBD block, HP1b binding inh, JMJD2A Tudor, PI5P4Ka inh)
COC(=O)C(O)(c1c(C)[nH]n(-c2ccccc2)c1=O)C(F)(F)F (stereo unspecified)	BAZ2B inh inconclusive, PLK1 PBD block 23.8µM
CCCCCC(O)C1C(=O)OC(C)C(O)\C=C/C=C\C=C/C=C\C=C(\C)C(O)C(O)C(O)CC(O)CC(O)CC(O)CC(O)CC1O (stereo unspecified)	none (no result: BAZ2B inh, PLK1 PBD block, HP1b binding inh, JMJD2A Tudor, PI5P4Ka inh)
Cc1cccc(-n2c(C)nc3ccc(Cl)cc3c2=O)c1	none
O=C1NC(=O)C(=Cc2ccccc2OCCOc2ccc([N+](=O)[O-])cc2)C(=O)N1	BAZ2B inh inconclusive, PLK1 PBD block 5.97µM, JMJD2A Tudor 89.1µM, PI5P4Ka inh inconclusive
COc1ccccc1-n1c(O)c(C=NCc2ccc3c(c2)OCO3)c(=O)[nH]c1=O	none
C=CCn1c(O)c(/C=N/NC(=O)CCCC)c(=O)[nH]c1=S	BAZ2B inh inconclusive, JMJD2A Tudor 79.4µM
CC(C)c1ccc(N2C(=O)NC(=O)/C(=C\c3cnc(-c4ccccc4)nc3)C2=O)cc1	PLK1 PBD block 21.2µM, HP1b binding inh inconclusive, PI5P4Ka inh inconclusive
Brc1c(Br)c(Br)c2n[nH]nc2c1Br	KAT2A inh 28.2µM (no result: BAZ2B inh, PLK1 PBD block, HP1b binding inh, JMJD2A Tudor, PI5P4Ka inh)
Cc1cnc2c(C(=O)O)c(Cl)ccc2c1	none (no result: BAZ2B inh, PLK1 PBD block, HP1b binding inh, JMJD2A Tudor, PI5P4Ka inh)
C[C@H](CCC(=O)O)[C@H]1CC[C@H]2[C@@H]3CC[C@@H]4C[C@H](O)CC[C@]4(C)[C@H]3CC[C@]12C	KAT2A inh 25µM!, PLK1 PBD block 21µM, JMJD2A Tudor inconclusive

Screening results (PubChem BioAssay)
